Experimental data published in PubChem BioAssay (NCI).
The panel holds about 83,000 compounds, 20% with a hit somewhere; the sample as a whole holds those more often.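 A percent growth of 40 corresponds to 60% growth inhibition; 0 means no net growth; -100 means all cells died. Active threshold: below 10.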 Values without a mark were called inactive. Calls of active or inactive are those of the source.

Test system: NCI-H522 lung
Assay: NCI-60 one-dose screen, 48 h (100 = growth as untreated, 0 = no growth, -100 = all killed)
Settings: 10 µM unless noted

SMILES	growth
C[C@]12CC[C@@H]3c4cc(O)c(O)cc4CC[C@H]3[C@@H]1CC[C@@H]2O	-8.58% (active)
CCCOC(=O)C1(O)CCCC1	75%
COC1=CC(c2ccc[nH]2)=N/C1=C\c1[nH]c(C)c(C(=O)CCCCC(=O)NCc2ccccc2)c1C	-33.5% (active)
O=C(NNC(=S)Nc1ccccc1)c1ccccn1	69%
COc1cc(NC(=O)CCl)ccc(=O)c1	17.2%
COc1ccc(S(=O)(=O)N2CCN(c3cc4c(cc3F)c(=O)c(C(=O)O)cn4C3CC3)CC2)c(OC)c1	91.4%
COc1ccc(Cn2cc(COc3cc(/C=C/C(=O)c4cc(OC)c(OC)c(OC)c4)ccc3OC)nn2)cc1	41.6%
COc1cc(C(=O)OCCCCCCCCCCC[P+](c2ccccc2)(c2ccccc2)c2ccccc2)ccc1O	-50.3% (active)
CC(C(=O)n1cc(-c2ccccc2)c(-c2ccccc2)c1)c1ccccc1 (stereo not drawn)	102%
C=CCOc1cccc(/C=C/C(=O)c2sc(Nc3cccnc3)nc2C)c1	65.9%
O=C(CCCn1c(=O)c2sc3ccccc3c2n2nnc(-c3ccccc3)c12)NCCc1cnc[nH]1	-71.9% (active)
CCC1CCc2nc3sc(C(=O)Nc4cccc(C)c4)c(N)c3cc2C1 (stereo not drawn)	71.5%
Cc1cccc(NC(=O)c2sc3nc4c(cc3c2N)CCCC4)c1	24.5%
COc1ccc(-c2cn[nH]c2-c2cc(OC)c3c(c2)OCCO3)cc1	-22.8% (active)
CC(C)C[C@H](NC(=O)Cn1ccc(NCc2ccccc2)cc1=O)B(O)O	-20.7% (active)
CC[C@H](C)[C@H]1NC(=O)[C@@H](N[C@](C)(O)[C@@H](N)CC(C)C)[C@@H](C)OC(=O)[C@H](Cc2ccc(OC)cc2)N(C)C(=O)[C@@H]2CCCN2C(=O)[C@H](CC(C)C)NC(=O)[C@@H](C)C(=O)[C@H](C(C)C)OC(=O)C[C@@H]1O	-37.7% (active)
CCNC(=O)C1CCCN1C(=O)C(CCCN=C(N)N)NC(=O)C(CC(C)C)NC(=O)C(CC(C)C)NC(=O)C(Cc1ccc(O)cc1)NC(=O)C(CO)NC(=O)C(Cc1c[nH]c2ccccc12)NC(=O)C(Cc1cnc[nH]1)NC(=O)C1CCC(=O)N1 (stereo not drawn)	74.1%
COC(=O)c1cc(-c2cccs2)c(C#N)c(N)c1C#N	95.4%
O=C1N=C(c2c(-c3[nH]c(=O)c4ccc(Br)cc4c3O)c(O)c3ccccc3c2O)C(=O)c2cc(Br)ccc21	-31.4% (active)

SMILES	growth
CC[C@]1(O)C[C@@H]2CN(Cc3c([nH]c4ccccc34)[C@@](C(=O)OC)(c3cc4c(cc3OC)N(C)[C@H]3[C@@](O)(C(=O)OC)[C@H](OC(C)=O)[C@]5(CC)[C@@H]6C[C@@H]6CN6CC[C@]43[C@@H]65)C2)C1	-20.3% (active)
CCOC(=O)[C@H](CSSc1ncnc2cc[nH]c12)NC(=O)[C@@H](C)c1ccc2cc(OC)ccc2c1	11.3%
Cc1nc(Nc2cccnc2)sc1C(=O)/C=C/c1ccc(F)cc1	52%
COc1ccc(C2=CC(c3ccc(Oc4ccnc5cc(Cl)ccc45)c(OC)c3)c3c(nc(OC)[nH]c3=O)N2)cc1 (stereo not drawn)	75.7%
COc1ccccc1CNCCCN1C(=O)c2ccc3c4c(ccc(c24)C1=O)C(=O)N(CCCNCCCCNCCCCN)C3=O	-40.8% (active)
Cc1cc(C)c(S(=O)(=O)N2CCN(c3cc4c(cc3F)c(=O)c(C(=O)O)cn4C3CC3)CC2)c(C)c1	67.3%
COc1ccc(C(=O)/C=C/c2cc(C(=O)c3cc(OC)c(OC)c(OC)c3)ccc2OC)cc1	-0.114% (active)
NC(=O)NC(=O)/C=C/C(=O)OCCCl	-42.5% (active)
COc1cc2nc(N3CCC[C@@H](NC4=CC(=O)c5ccccc5C4=O)C3)nc(N)c2cc1OC	94.3%
O=S(=O)(c1ccccc1)n1ccc(-c2ccc3c(c2)CCO3)n1	61.7%
O=C(CNc1ccc(Cl)cc1)Nc1ccc(-c2nc3ccccc3s2)cc1	-94.5% (active)
COc1ccc(/C=C2\CCCC3=C2NC(C)=NC3c2ccc(OC)c(OC)c2)cc1OC (stereo not drawn)	-7.42% (active)
COc1cc(OC)c(C(=O)/C=C/c2ccc(C(F)(F)F)cc2)c(OC)c1	28.8%
O=C(CCl)NCCNc1nccc(Nc2ccc(S(=O)(=O)Nc3ccccn3)cc2)n1	-63.9% (active)
O=C(O)c1ccc(-n2c(=O)c3ccccc3c3ccccc3c2=O)cc1	94.9%
Cc1nn(-c2ccc(Cl)cc2)c(=O)n1CCOc1ccccc1Cl	116%
CC(C)(C)OC(=O)N[C@@H](Cc1ccccc1)C(=O)N(Cc1ccccc1)C1(C(=O)NCc2ccccc2)CCN(Cc2ccccc2)CC1	43.7%
COc1ccc(C(=O)c2cc(OC)c(OC)c(OC)c2)cc1/C=C/C(=O)c1ccc(OC)c(OC)c1	3.99% (active)
CCCCNC(=O)NS(=O)(=O)c1ccc(N2N=C(c3ccc(C)cc3C)CC2c2ccc(OC)cc2)cc1 (stereo not drawn)	54.4%
